High-throughput results from PubChem.
HNF4A DNA FP = change in binding of human HNF4 alpha to DNA; P41235; HNF4a-FITC DNA binding, fluorescence polarization, 1 h; activity change, % at 10 µM; 360,000 compounds, 0.3% hits; AID 1224865; in the data active = activity change above about 30%, passing the limit was not always enough
Target sequence (P41235 whole entry, looked up): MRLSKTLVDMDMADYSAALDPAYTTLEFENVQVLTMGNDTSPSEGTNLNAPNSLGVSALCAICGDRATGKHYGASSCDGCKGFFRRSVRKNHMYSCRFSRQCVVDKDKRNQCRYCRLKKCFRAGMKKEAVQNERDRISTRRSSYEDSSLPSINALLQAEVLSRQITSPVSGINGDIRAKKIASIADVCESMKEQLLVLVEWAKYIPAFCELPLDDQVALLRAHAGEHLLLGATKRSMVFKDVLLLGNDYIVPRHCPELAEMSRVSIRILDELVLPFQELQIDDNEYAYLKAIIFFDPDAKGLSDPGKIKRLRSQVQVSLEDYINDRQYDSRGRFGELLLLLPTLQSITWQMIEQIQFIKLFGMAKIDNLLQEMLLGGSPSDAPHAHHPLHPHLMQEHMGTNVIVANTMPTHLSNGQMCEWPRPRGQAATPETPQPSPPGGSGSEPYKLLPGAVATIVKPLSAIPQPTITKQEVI
CRFBP-R2 agonist = CRF-BP/CRF-R2 complex agonism; HEK293 CRF-R2/CRF-BP, calcium dye fluorescence (FLIPR); percent of saturating CRF peptide response; activation, % at 13.2 µM; 350,000 compounds, 0.46% hits; AID 588473;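 active = activation of at least 50%, plus an integration ratio under a set limit after plate pattern correction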;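 also: plate controls were neutral control wells without compound for no effect and CRF at EC100 for full effect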
IDE cell inh = inhibitors of human insulin-degrading enzyme in cells; AID 434962; HEK cells, FAbetaB cleavage, fluorescence polarization; inhibition, % at 5.59 µM; 320,000 compounds, 0.41% hits; P14735;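 active = percent inhibition above the average of all tested compounds plus 3 SD, set per screening campaign, cut at about 16% in these data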;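 also: IDE supplied by intact live HEK cells; FP after avidin binding of uncleaved biotin substrate so inhibition keeps polarization high; 0% = DMSO wells and 100% = 60 µM reference IDE inhibitor Ii1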
IDE act = boosts human insulin-degrading enzyme activity in HEK cells; 340,000 compounds, 0.073% hits; FAbeta-B cleavage, fluorescence polarization; 0% vehicle, 100% cell-free pure enzyme wells; P14735; activation, % at 5.96 µM;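 active = activation above the mean of all tested compounds plus 3 SD, set per screening campaign, cut at about 17% in these data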
TPT1 inh = inhibitors of Candida albicans tRNA 2'-phosphotransferase TPT1 | recombinant caTPT1, FP RNA substrate dephosphorylation | inhibition, % at 5 µM | 300,000 compounds, 0.81% hits | AID 1962;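 active = inhibition above the mean of all tested compounds plus 3 SD, set per screening campaign, cut at about 24% in these data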;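 also: plate controls were DMSO alone for no effect and ferristatin control at 100 nM for full effect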
caTPT1 confirm = TPT1 (C. albicans) inhibition, confirmation | shares compounds with TPT1 inh | 2,400 compounds, 74% hits | inhibition, % at 5 µM | recombinant caTPT1, fluorescence polarization, RNase T1 coupled | AID 2149;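 active = inhibition above the primary screen limit, the mean inhibition of all tested compounds plus 3 SD, cut at about 25% in these data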
RNase T1 counter = counter-screen for TPT1 inhibitors: inhibitors of Aspergillus oryzae RNase T1; shares compounds with TPT1 inh; RNase T1 cleavage, fluorescence polarization, 1536-well; inhibition, % at 5 µM; 2,400 compounds, 83% hits; AID 2153;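 active = inhibition above the solvent-only control well mean plus 3 SD, limit set per screening run, cut at about 23% in these data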;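 also: plate controls were DMSO wells with enzyme for no effect and wells without RNase T1 for full effect; inhibitors block cleavage so intact labeled substrate keeps polarization high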
Target sequence (P00651 whole entry, looked up): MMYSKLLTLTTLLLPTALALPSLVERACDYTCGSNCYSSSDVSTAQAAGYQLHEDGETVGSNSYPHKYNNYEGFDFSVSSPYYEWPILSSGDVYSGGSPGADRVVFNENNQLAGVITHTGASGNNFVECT
An asterisk follows results filed as active; x = no result given. Compounds with a hit are over-represented: about 1.4% of the library has one in this group of screens.

SMILES	HNF4A DNA FP	CRFBP-R2 agonist	IDE cell inh	IDE act	TPT1 inh	caTPT1 confirm	RNase T1 counter
Cc1sc2nc(CSc3nc4ccccc4c(=O)n3CCCN3CCOCC3)[nH]c(=O)c2c1C	34*	19	1	-5	57*	67*	77*
Cc1cccc(NC(=O)CN2C(=O)N/C(=C/c3ccc(C)s3)C2=O)c1	60*	16	8	1	83*	100*	108*
CC(C)OCCCn1c(-c2ccco2)nc2nc3ccccc3nc21	16	16	7	-9	26*	13	24*
O=[N+]([O-])c1cccc(-c2cn3nc(-c4ccccc4)c(-c4ccccc4)nc3n2)c1	0	14	8	1	2	x	x
COc1ccc2oc(C(=O)NCc3cc(OC)c(OC)cc3OC)c(C)c2c1	4	0	2	1	1	x	x
CCOc1cccc(OCCOCCNC(C)(C)C)c1	4	0	-3	6	38*	8	10
CCN1CCN(c2nc3c(c(=O)[nH]c(=O)n3C)n2Cc2cccc(C)c2)CC1	2	0	x	x	x	x	x
N#CC1=C(N)Oc2cc(O)c(Cl)cc2C1c1ccccc1F (configuration not stated)	-4	192*	34*	-31	72*	15	26*
CCOc1ccc(-n2ccnc2SCC(=O)Nc2cc(C)on2)cc1	3	-3	6	3	119*	7	10
Cc1ccc(C(=O)CSc2cc(C)[nH]c(=O)n2)cc1	17	0	3	0	28*	39*	47*
Nc1c(C(=O)Nc2ccc(S(=O)(=O)N3CCCC3)cc2)sc2nc3ccc(OC(F)(F)F)cc3cc12	43*	-1	-4	-3	18	x	x
COc1cc(/C=N/n2c(-c3ccc4c(c3)NC(=O)CO4)csc2=Nc2cccc(C)c2)ccc1O	5	-6	7	-3	-1	x	x
N#Cc1ccccc1COC(=O)CCCC1=NS(=O)(=O)c2ccccc2N1	-11	3	5	-1	0	x	x
COc1ccc(OC)c(C2=C/C(=C/c3ccccn3)C(=O)O2)c1	6	76*	9	-8	80*	84*	90*
O=C(N/N=C\c1ccc([N+](=O)[O-])o1)c1cncc(Br)c1	-4	1	0	9	0	x	x
CN(C)c1ccc(C=C2C(=O)OC(C)(C(C)(C)C)OC2=O)cc1 (configuration not stated)	-3	4	4	4	15	x	x
COc1ccc(C(=O)N2CCN(C(=O)C3COc4ccccc4O3)CC2)cc1 (configuration not stated)	-1	1	8	-7	-2	x	x
COc1ccc(N2CCN(C(=O)c3ccc4c(c3)NC(=O)C(CSCc3cccc(F)c3)N4)CC2)cc1 (configuration not stated)	x	x	4	x	85*	8	14
CCCCN1C(=O)/C(=C/C=C2\N(C)c3ccccc3C2(C)C)SC1=S	x	x	14	x	196*	134*	124*
O=C1NC(=S)S/C1=C\c1ccc(SCc2ccccc2)o1	35*	19	4	3	47*	46*	65*
O=C(Nc1ccc(C(F)(F)F)cc1)c1csc(-c2ccncc2)n1	0	5	-2	-2	1	x	x
CC1N(C)c2cc(NC(=O)c3ccco3)c(P(=O)(Nc3ccc([N+](=O)[O-])cc3)N3CCOCC3)cc2C1(C)C (configuration not stated)	0	-2	-1	4	3	x	x
C[C@@]12C(=O)N(c3ccc(Br)cc3)C(=O)N1[C@@H]1c3ccccc3OC[C@@H]1[C@H]2c1ccccc1	2	0	3	7	x	x	x
COCCNc1nc(-c2cc(C)n(CCc3ccc(OC)cc3)c2C)cs1	5	27	6	5	48*	10	16
Cc1cccc(N2C(=O)C(O)=C(C(=O)c3cccs3)C2c2ccc(F)cc2)n1 (configuration not stated)	0	0	4	0	-1	x	x
SMILES	HNF4A DNA FP	CRFBP-R2 agonist	IDE cell inh	IDE act	TPT1 inh	caTPT1 confirm	RNase T1 counter
COc1ccc(/C=C2\SC(=S)N(CCCC(=O)Nc3cccc(C(=O)O)c3)C2=O)cc1OC	25	2	0	0	36*	50*	66*
CCN(CC(=O)Nc1ccc(C(=O)OC)cc1)Cc1ccccc1	-4	0	7	4	46*	8	10
Cc1ccc2c(c1)/C(=C/c1ccc(F)cc1)C(=O)N2	-3	-1	2	2	1	x	x
COc1cccc(CNC(=O)COC(=O)c2ccc(Cl)s2)c1	-2	-3	0	-6	x	x	x
O=C(COC(=O)CCN1C(=O)/C(=C\C=C\c2ccccc2)SC1=S)Nc1cc(F)ccc1F	22	0	9	0	28*	33*	42*
CN(C)/C=C/C(=O)/C=C/c1cn(-c2ncc(C(F)(F)F)cc2Cl)c2ccccc12	8	3	4	4	32*	17	20
Cc1ccc(CN=Cc2[nH]c3ccc(Br)c(Cl)c3c2O)cc1	46*	4	10	-7	70*	130*	129*
COc1cc(/C=C2/C(=N)N3C(=NC2=O)SN=C3S(C)(=O)=O)ccc1OC(=O)c1ccco1	51*	0	6	-13	25*	32*	36*
Cc1cc(/C=C2\SC(=S)NC2=O)c(C)n1-c1ccc(O)cc1	99*	9	12	-6	95*	108*	119*
CCOC(=O)N1CCN(c2cc(=O)n(-c3cccc(C)c3)c(=O)[nH]2)CC1	2	2	1	-2	110*	-3	3
CCCC(C(=O)O)N1C(=O)/C(=C/c2cccn2C)SC1=S (configuration not stated)	115	3	9	-10	107*	121*	127*
CC(=O)NC(c1ccc(F)c(F)c1)c1nc(-c2cccc(F)c2)cs1 (configuration not stated)	-1	x	x	x	x	x	x
CCOC(=O)c1ccc(NCCOC)c([N+](=O)[O-])c1	-1	-2	-4	3	2	x	x
N#Cc1ccc(CSc2ccc(S(=O)(=O)N3CCCC3)cn2)cc1	3	0	-4	3	x	x	x
COc1ccc2nc(Nc3nc(CSc4nc5ccccc5[nH]4)cc(=O)[nH]3)nc(C)c2c1	0	0	5	-15	1	x	x
COc1ccc(/C=N/NC(=O)c2[nH]c3ccc(C)cc3c2-c2ccccc2)c(C(=O)O)c1OC	-2	8	4	5	0	x	x
